High-throughput results deposited in PubChem BioAssay by National Center for Advancing Translational Sciences (NCATS).
This is one part of a sample in which hits are shown more often than they occur.
Lassa entry inh = qHTS for Inhibitors of binding or entry into cells for Lassa Virus; Lassa virus pseudotype entry inhibition, cell reporter; Potency, µM (doses to about 37.9 µM), without a hit: at the highest dose activity change, negative = inhibition, usual class: inhibitors; hit rate 1.2% among 300,000; calls by dose curve; tested in HEK293 cells; also: potency is read from the fitted curve at half-maximal effect; % is scaled to controls: 0 for no effect and ±100 for the full control effect; nearly all actives have a fitted effect of over 50% in size
Vaccinia Venus = qHTS for Stage-Specific Inhibitors of Vaccinia Orthopoxvirus: Venus Reporter Primary qHTS | Vaccinia virus Venus reporter expression, fluorescence | Potency, µM (doses to about 36.5 µM), for inactives: at the highest dose activity change, negative = inhibition, hits mostly inhibitors | hit rate 0.46% among 330,000; calls by dose curve; tested in A549 cells; also: potency is read from the fitted curve at half-maximal effect; % is scaled to controls: 0 for no effect and ±100 for the full control effect; nearly all actives have a fitted effect of over 30% in size
Shiga toxin inh = A qHTS for Small Molecule Inhibitors of Shiga Toxin; Vero cells, Shiga toxin protein synthesis inhibition reporter; inhibition, % at 38.7 µM; hit rate 9.2% among 290,000; AID 2315, 2010; in the data active = inhibition mostly above about 28%, no sharp cut-off; inactive = mostly below about 43%; also: 0% is about no effect
VACV mCherry inh = qHTS for Stage-Specific Inhibitors of Vaccinia Orthopoxvirus: mCherry Reporter Primary qHTS | Vaccinia virus mCherry reporter infection, fluorescence | Potency, µM (titrated, usually from 36.5 µM), for inactives: top-dose activity change, negative = inhibition, most hits filed as inhibitors | hit rate 0.63% among 310,000; calls by dose curve; tested in A549 cells; also: potency is read from the fitted curve at half-maximal effect; % is scaled to controls: 0 for no effect and ±100 for the full control effect; nearly all actives have a fitted effect of over 35% in size
Marburg entry inh = qHTS for inhibitors of binding or entry into cells for Marburg Virus. AID 540276, 2011. Marburg virus pseudotyped entry inhibition, cell reporter. Potency, µM (top dose mostly 37.8 µM), inactives show at the top dose activity change, negative = inhibition, actives largely listed as inhibitors. hit rate 1.8% among 300,000; calls by dose curve; tested in HEK293 cells; also: potency is read from the fitted curve at half-maximal effect; % is scaled to controls: 0 for no effect and ±100 for the full control effect
CHX counter = Cycloheximide Counterscreen for Small Molecule Inhibitors of Shiga Toxin. hit rate 12% among 300,000. max response, %. AID 2314, 2010. cell reporter, cycloheximide protein synthesis inhibition counterscreen; in the data active = max response mostly above about 13%, no sharp cut-off; inactive = mostly below about 14%; also: read at 38.3 µM for the half of the compounds with a filed dose; 0% is about no effect
Starred values were filed as active, the others as inactive; i = inactive; ? = inconclusive; / = not tested or not shown; [ ] = remark or other dose.

SMILES	Lassa entry inh	Vaccinia Venus	Shiga toxin inh	VACV mCherry inh	Marburg entry inh	CHX counter
COc1ccc(C(=O)CC(C(=O)O)c2ccc3c(c2)OCO3)cc1OC (configuration not stated)	/	1%	/	i	/	/
COc1cccc(CN2CCC3(CCC(CNC(=O)c4ccccc4)O3)CC2)c1 (configuration not stated)	/	-9%	/	-9%	/	/
Cc1c(C(=O)N(Cc2ccc(Cl)cc2)CC2CCCO2)oc2ccc(F)cc12 (configuration not stated)	-20%[46.1 µM]	-10%	/	-12%	12%[46.1 µM]	/
CCN(CC)C(=O)c1ncn2c1C(=O)N(C)CC2	/	0%	/	0%	/	/
c1ccc(-c2nc(-c3nccc4ccccc34)oc2-c2ccccc2)cc1	/	/	74*	/	/	46*
CC(C)n1cnc2c(Nc3cccc(F)c3)nc(NCCO)nc21	/	?	25	?	/	19*
COC(=O)c1sccc1NC(=O)Cc1ccc(Br)cc1	?	-8%	32*	-15%	?	26*
COc1ccc(CCNCc2ccc(OCc3ccc(Cl)nc3)c(OC)c2)cc1OC	2%	-12%	-7	/	13µM*	-1
CCS(=O)(=O)N1Cc2ccccc2CC1C(=O)NCCc1ccccc1 (configuration not stated)	-1%[46.1 µM]	-4%	22	i	-6%[46.1 µM]	19*
CC1(C)C2CCC1(C)C(NCC(O)COc1ccc(C#N)cc1)C2 (configuration not stated)	/	/	7	/	/	-4
COc1ccc(/C(C)=N/NC(=O)CNC(=O)C2COc3ccccc3O2)c(OC)c1 (configuration not stated)	-13%[46.1 µM]	-23%	17	-6%	?	-1
Cc1oc2c(c1C(=O)c1ccccc1)C(=O)C(=O)c1ccccc1-2	10µM*	?	-5	/	?	11
CCn1c(=O)sc2cc(NS(=O)(=O)c3ccc(F)c(C)c3)ccc21	-17%[46.1 µM]	-12%[7.34 µM]	/	-7%[7.34 µM]	?	/
N#CC1=C(N)C(C#N)(C#N)[C@H](c2ccoc2)[C@H]2CN(Cc3ccccc3)CC=C12	-17%	?	-19	/	6.3µM*	-4
CCOC(=O)CC[C@H](NC(=O)Cn1cnc2c(OCc3ccccc3)ncnc21)C(=O)OCC	/	0%	/	i	/	/
CCOc1ccc(-c2nnc(-c3cccs3)o2)cc1	?	/	130*	/	?	45*
O=C(NC1CCCCC1)N1CCN(c2nc(-c3ccccc3)cs2)CC1	-19%	-20%	7	-10%	?	4
Cc1nc2ccc3nc(NC(=O)c4ccco4)sc3c2s1	12%	-6%	/	-10%	?	/
COc1ccccc1/C=C/C1(C(=O)NC2CCCC2)CC(=O)N1c1ccc(F)cc1 (configuration not stated)	15µM*	/	14	/	5.8µM*	2
C=CCn1c(C)cc(C(=O)COC(=O)[C@@H](NC(=O)c2ccccc2Cl)C(C)C)c1C	?	-13%	19*	-22%	?	40*
COc1ccc(C(CC(=O)Nc2cc(OC)c(OC)c(OC)c2)N2Cc3ccccc3C2=O)cc1 (configuration not stated)	-1%[46.1 µM]	-12%	/	-14%	/	/
COc1cccc(Cn2ccn(-c3ccc(F)cc3)c(=O)c2=O)c1	9%[46.1 µM]	-6%	/	-6%	/	/
CCn1nc(C)c(/C=N/NC(=O)CSc2ccccn2)c1C	26%	-14%[7.34 µM]	63*	-14%[7.34 µM]	?	32*
COc1cc(NC(=O)C(Cc2ccccc2)NS(=O)(=O)c2cccs2)cc(OC)c1 (configuration not stated)	1%[46.1 µM]	-4%	/	-4%	/	/
N/C(=N\NC(=O)c1cccc(F)c1)c1cc2ccccc2oc1=O	/	/	34*	/	/	26*
SMILES	Lassa entry inh	Vaccinia Venus	Shiga toxin inh	VACV mCherry inh	Marburg entry inh	CHX counter
COC(=O)CNC(c1ccccc1)c1cc(Cl)ccc1NC(=O)c1cccc(Cl)c1 (configuration not stated)	9%	-4%	-3	-14%	10µM*	-2
Cc1ccc(NC(=O)Nc2ccc(F)cc2)cc1Cl	4%[46.1 µM]	-22%	78*	i	?	32*
Clc1ccc(-c2nnc(-c3cccnc3)o2)cc1	6%	-11%	56*	0%	-9%	20*
c1cnn(-c2nc(N3CCOCC3)nc(N3CCOCC3)n2)c1	?	/	-30	/	?	-4
Cc1nc(SCC(=O)NCc2ccco2)c2c(C)c(C)sc2n1	?	/	-6	/	15µM*	8
Cc1cccc(NC(=O)Nc2ccncc2)c1	/	/	49	/	/	3
COCCNC(=O)CSc1cc(=O)n(C)c2cc(Cl)ccc12	?	-8%	-13	i	-22%[46.1 µM]	-5
COc1cc(/C=C2\CCc3ccccc3C2=O)cc(OC)c1OC	?	-25%	32*	?	?	18*
Cc1cc(NC(=O)c2ccc(F)cc2F)n(-c2nc3ccccc3[nH]2)n1	1%	/	1	/	?	11
COc1ccc(/C=C2/CCCC(C(=O)C(F)(F)F)=C2O)cc1OC	/	/	25	/	/	12
COc1ccc(-c2cn3nc(N4CCC(C(=O)Nc5ccc(C)cc5)CC4)sc3n2)cc1	12%[46.1 µM]	-16%	/	-22%	/	/
O=C(/C=C/c1ccc(Cl)cc1)Nc1ccc(N2CCCCC2)cc1	-12%	/	38	/	?	2
COc1ccccc1CNc1cc(C)ccn1	-4%[46.1 µM]	-6%	/	i	?	8
Clc1ccccc1CN1CCN(/N=C/C=C\c2ccco2)CC1	9%	3%	69*	-2%	?	16*
CCOC(=O)c1c(-c2ccccc2)nc2ccc(C)cn12	1%	/	123*	/	-2%	45*
Oc1ccc(-c2nccc(-c3ccc(Cl)cc3)n2)cc1	1%	-28%	123*	?	?	53*
O=S1(=O)CCO[C@H]2CCCC[C@@H]2N1Cc1ccc(Cl)cc1	/	?	/	10µM*	/	/
CC(=O)Nc1cccc(Oc2ccc(-c3noc(C)n3)cc2)c1	?	-27%	79*	?	?	44*
CCc1nnc(NC(=O)Nc2ccc(OC)cc2)s1	24%	-22%	25	/	45%	24*
CC(=O)c1ccccc1OCCOc1ncnc2sccc12	?	-6%	36*	-6%	26%[46.1 µM]	16*
Cc1ccc(Cn2ccc(NC(=O)c3nn(C)cc3Cl)n2)cc1	13%	-16%	92*	/	6%[46.1 µM]	38*
Cc1ccc(N=N/C(=C\O)C(=O)c2ccc(Cl)cc2)cc1	?	-26%	106*	-23%	?	36*
CC(=O)Oc1c(Cl)cc(Cl)cc1/C=C/c1ccc2ccccc2n1	15%	/	10	/	20%	-3
O=[N+]([O-])c1ccccc1Nc1nc(-c2cccnc2)cs1	/	/	/	/	/	26*
COc1cccc(C(=O)Nc2cccc(OCC(=O)O)c2)c1	8%	/	-20	/	12%	9
O=C(O)c1csc(-c2cccc(Cl)c2)n1	/	-5%	5	-12%	/	9.7*
